Measured values taken from ChEMBL document CHEMBL4513216, “Probing the Open Global Health Chemical Diversity Library for Multistage-Active Starting Points for Next-Generation Antimalarials” (ACS Infect Dis, 2020).
The campaign covered roughly 69,000 compounds. About 8,600 (12%) showed an effect of 50% or more. The entries come from a sample that favours strong results as a whole.

Test system: Plasmodium berghei
Assay: Screen against P. berghei liver stage (PbLuc), transformed with Luciferase, at 10uM
Assay type: functional, HepG2
Details: tested at 10 uM

Row | SMILES | INHIBITION [%]
1 | COc1cc(CNc2cnn(CCN3CCOCC3)c2)cc(OC)c1 | 1.74
2 | CCCS(=O)(=O)N1C[C@@H]2COC[C@]2(CN2CCOCC2)C1 | 6.83
3 | O=C(c1ccncn1)N1CCC[C@]2(C[C@@H](OCC3CC3)CO2)C1 | 42.7
4 | CC(=O)NCc1nccnc1C1CCN(C(=O)c2cc[nH]n2)CC1 | -19.7
5 | CN(CC1COc2ccccc2O1)C(=O)c1ccc(-c2cn[nH]c2)nc1 (stereo not given) | 2.18
6 | Nc1nc(NCCO)cc(N2CCc3c([nH]c4ccccc34)C2)n1 | 78.5
7 | Cc1nc(COC[C@H]2CC[C@H]3[C@H](CCN3c3ncccn3)O2)cs1 | 42.7
8 | CC(=O)Nc1nc(CN(C)C2CCCN(c3cccnn3)C2)cs1 (stereo not given) | 31.2
9 | COc1cccc2c1OCC(CNC(=O)CSc1ccccn1)C2 (stereo not given) | -52.3
10 | Cc1cc(C)nc(NC(=O)NCCCSc2nncn2C)n1 | 9
11 | Cc1cc(C2CCN(S(=O)(=O)c3cn(C)cn3)CC2)ccn1 | 17.1
12 | Cc1cnc(NCC(C)(C)N2CCOCC2)nc1 | 65.7
13 | Cc1ccc(NC2CCCN(C3Cc4ccccc4C3)C2)nn1 (stereo not given) | 34.9
14 | COc1ccc(CCN2C(=O)O[C@@H]3CN(C)C[C@@H]32)cc1 | 51.2
15 | CNC(=O)CN1C(=O)CCC12CCCN(Cc1cccc(F)c1)C2 (stereo not given) | 32.1
16 | COc1ccccc1C1SCC(=O)Nc2n[nH]cc21 (stereo not given) | 42.6
17 | CCn1ccnc1CN1CCN(c2cc(C)nc(C3CCCN3)c2)CC1 (stereo not given) | 11.02
18 | O=C(c1cccnc1N1CCCC1)N1CCOC(c2ccccc2)C1 (stereo not given) | -30.2
19 | CSCCC(NC(=O)c1ccccc1)C(=O)N(C)Cc1ccsc1 (stereo not given) | 16.1
20 | Cc1cnn(CC2CCCCN2C(=O)c2c(C)noc2C)c1 (stereo not given) | 11.4
21 | COc1cc(Oc2ncccc2C(F)(F)F)ccc1CN1CCCC1 | 88.4
22 | CN(C)C(=O)N1CCC2(CCCN(Cc3cnn(C)c3)C2)C1 (stereo not given) | 52.9
23 | COc1cccc2c1OCC(NCc1cnn(-c3ccccc3F)c1)C2 (stereo not given) | 53.8
24 | O=C(c1cccc2cccnc12)N1CC[C@@]2(CCCO2)[C@@H](O)C1 | 22

Row | SMILES | INHIBITION [%]
25 | c1ccc(NCc2ccc(Cn3ccnc3)cc2)nc1 | 6.7
26 | O=C(Cc1csc(-c2ccoc2)n1)NCCCN1CCCCC1 | -55.1
27 | Cc1nc(-c2ccsc2)ccc1C(=O)N(C)CC(F)(F)F | -4.12
28 | COc1cc(-c2cc(NC3CCCC3)nc3[nH]ccc23)nc(N)n1 | 42.1
29 | Cc1ccc2cc(C(=O)N3CCCN(C)CC3)ccc2n1 | 48
30 | COCCCNC(=O)Cn1c(-c2cccc(Cl)c2)nc(C)cc1=O | 14.6
31 | CN(C)S(=O)(=O)N1CCCC1c1cccc(-n2ccnc2)n1 (stereo not given) | 33.7
32 | Nc1cc(-c2cc[nH]n2)nc(N2CCCC2)n1 | 20.5
33 | Cc1cc(C[C@@H]2COC[C@H]2NCc2ccc(Cl)c(Cl)c2)on1 | 50.8
34 | COc1ccc(CN2CC[C@H](c3nc4cccc(C(N)=O)c4[nH]3)C2)cc1 | 22.3
35 | O=C(C1CC=CC1)N1C[C@@H]2CN(Cc3ccsc3)CCO[C@@H]2C1 | 53.2
36 | c1cnc(N2CCC3(CCN(CC4CCCC4)CC3)C2)nc1 | 28.4
37 | CC(C)c1cc(CN2CCC(N)CC2)on1 | 41.2
38 | Cc1cc(CC(C)Nc2nc(-c3cccnc3)nc3c2CNC3)[nH]n1 (stereo not given) | 47.4
39 | Cc1cc(NC(=O)CN2CCOC(Cn3nc(C)cc3C)C2)n(C)n1 (stereo not given) | 56
40 | C[C@@]1(O)CCN(Cc2cc[nH]n2)C[C@H]1Oc1cccc(F)c1 | 66.4
41 | CCCn1cc(C(=O)NCc2nnc(-c3ccc(C)nc3)o2)c(C)n1 | 14.6
42 | CCc1c(C)nc(-n2nc(-c3cccs3)cc2N)[nH]c1=O | -90.8
43 | Cn1cncc1CN1CCC2(CC1)COCCN(S(C)(=O)=O)C2 | 4.68
44 | COCCn1ccc(NC(=O)Nc2ccc(C(N)=O)c(F)c2)n1 | 11.1
45 | NC(=O)CN(Cc1ccc(Br)cc1)C(=O)c1cnccn1 | 4.22
46 | O=C1N(Cc2cccc(F)c2F)CCCC1(O)CNCC1CCCCC1 (stereo not given) | 69.1
47 | CCc1ccc(O)c(C(=O)NC2CCN(S(=O)(=O)CC)CC2)c1 | 44.2
48 | CN1CCN(C(=O)[C@H]2CC[C@@H]3[C@@H](CCN3Cc3ccsc3)O2)CC1 | 52

Row | SMILES | INHIBITION [%]
49 | CC(C)c1ccc(C(=O)O)cc1S(=O)(=O)Nc1ccc(=O)n(C)c1 | -3.87
50 | CC(NCc1cnc(N2CCOCC2)s1)c1ccc(Cl)s1 (stereo not given) | -19.1
51 | COc1cc(N2C[C@H]3OCC[C@H]3[C@H](C(=O)N3CCCC3)C2)ncn1 | 30.3
52 | Cc1ccc(C(=O)Nc2ccc(N3CCCC3)cn2)cc1F | -6.12
53 | CC(=O)N1CCC2(CCCN(S(=O)(=O)c3ccc(F)cc3)C2)C1 (stereo not given) | -4.82
54 | CCc1ocnc1C(=O)N1CCN(c2ccc3ccccc3c2)CC1 | 26.5
55 | CCn1cc(CN2CCCC(COc3ccc(F)cc3)C2)cn1 (stereo not given) | 74
56 | c1cc(CN2CCCC2c2noc(C3CC3)n2)on1 (stereo not given) | 37.4
57 | O=C(C[S+]([O-])Cc1csc(C2CCCC2)n1)NC1CCCC1 (stereo not given) | 36.9
58 | N#Cc1cccn(CCOc2ccc(Cl)cc2)c1=O | 77.2
59 | OC(CN(Cc1ccccc1)Cc1ccon1)c1ccco1 (stereo not given) | -21
60 | Nc1no[n+]([O-])c1C(=O)NCc1cccnc1 | 42.8
61 | CN(C)C(=O)CC1CC2(CCN(c3ncccn3)CC2)c2ccccc21 (stereo not given) | 38.5
62 | CC(C)c1nc(-c2ccc(=O)[nH]n2)n(-c2ccc3c(c2)OCO3)n1 | 25.5
63 | O=C1CCCN1Cc1nnn2c1CN(c1cccnc1)CCC2 | 6.67
64 | COCc1nnc(C(=O)N2CC(N3CCCCC3)C2)o1 | 10.6
65 | COCCn1ccc2cc(C(=O)N3CCN(S(C)(=O)=O)CC3)ccc21 | -0.448
66 | CC(C)(C)c1cc(NC(=O)C2COCCO2)n(-c2ccccn2)n1 (stereo not given) | 30.7
67 | O=C(c1ccccc1F)N1CCC2(CC1)CC(N1CCCC1)CO2 (stereo not given) | 44.8
68 | Cc1ccc([C@H]2CN(C(=O)CC3CCC3)C[C@@H]2N)o1 | -92.8
69 | Cc1ccc2ncn(C(C)Cn3cccn3)c(=O)c2c1 (stereo not given) | 3.82
70 | CC(C)(O)CCc1cccc(C(=O)N2CCC[C@H]2CN2CCCC2)c1 | 1.56
